Experimental data taken from PubChem BioAssay AID1159580 (chemical genetic matrix, 2015).
Values joined by “and” are separate entries in the source; they are usually repeats but may differ in a detail not shown here. Equal entries are not always repeated. Out of some 5,500 compounds screened, about 2,000 (36%) were called active. Inconclusive results (about 18%) are left out. No stated cut-off is given here; in the data, active means normalized growth mostly below about 0.91 (no sharp cut-off); inconclusive means no clear call, values can overlap the other calls; inactive means mostly above about 0.92. This is one part of the list.

Assay: chemical genetic growth profiling, strain panel (AID 1159580);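 further: tested at 20 µM; growth read once vehicle control cultures reached saturation at 30 °C; 1 = growth at the plate median or of vehicle wells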
Details: S. cerevisiae deletion strains, growth OD
[1] = locus YAL013W, strain DEP1, stronger effect = lower value
[2] = locus YDR150W, strain NUM1, stronger effect = lower value
[3] = locus YGR078C, strain PAC10, stronger effect = lower value
[4] = locus YMR263W, strain SAP30, stronger effect = lower value
[5] = locus YPL055C, strain LGE1, stronger effect = lower value
[6] = locus YPL241C, strain CIN2, stronger effect = lower value
[7] = locus YBR229C, strain ROT2, stronger effect = lower value
[8] = locus YDL101C, strain DUN1, stronger effect = lower value
[9] = locus YEL061C, strain CIN8, stronger effect = lower value
[10] = locus YHR030C, strain SLT2, stronger effect = lower value
[11] = locus YHR087W, strain rtc3, stronger effect = lower value
[12] = locus YJR043C, strain POL32, stronger effect = lower value
[13] = locus YJR075W, strain HOC1, stronger effect = lower value
[14] = locus YLR039C, strain RIC1, stronger effect = lower value
[15] = locus YLR058C, strain SHM2 (second series), stronger effect = lower value
[16] = locus YLR085C, strain ARP6, stronger effect = lower value
[17] = locus YLR262C, strain YPT6, stronger effect = lower value
[18] = locus YML094W, strain GIM5, stronger effect = lower value
[19] = locus YMR219W, strain ESC1, stronger effect = lower value
[20] = locus YNL153C, strain GIM3, stronger effect = lower value
[21] = locus YNL298W, strain CLA4 (second series), stronger effect = lower value
[22] = locus YNL322C, strain KRE1, stronger effect = lower value
[23] = locus YNR030W, strain Alg12, stronger effect = lower value
[24] = locus YPR135W, strain CTF4, stronger effect = lower value

With `CNC(CC(=O)O)C(=O)O` (configuration not stated) the normalized growth [1] was 1.02 (inactive), the normalized growth (locus YAL040C, strain CLN3, stronger effect = lower value) was 1.02 (inactive) and the normalized growth (locus YCL061C, strain MRC1 (second series), stronger effect = lower value) was 1.02 (inactive). The normalized growth [2] was 1.03 (inactive), the normalized growth (locus YDR363W, strain ESC2, stronger effect = lower value) was 1 (inactive) and the normalized growth (locus YER002W, strain NOP16, stronger effect = lower value) was 1 (inactive). The normalized growth [3] was 1.02 (inactive), the normalized growth [4] was 1.01 (inactive) and the normalized growth (locus YMR307W, strain GAS1, stronger effect = lower value) was 1.02 (inactive). The normalized growth (locus YNL175C, strain NOP13, stronger effect = lower value) was 1.01 (inactive), the normalized growth (locus YNL197C, strain WHI3, stronger effect = lower value) was 1 (inactive) and the normalized growth (locus YNL224C, strain SQS1, stronger effect = lower value) was 1.01 (inactive). For the same compound, the normalized growth (locus YOR083W, strain WHI5 (second series), stronger effect = lower value) was 1.05 (inactive), the normalized growth [5] was 1.02 (inactive) and the normalized growth [6] was 1.03 (inactive).
For `CCOC(=O)CC(=O)Nc1scc(C)c1C(=O)OCC`, the normalized growth [1] was 0.988 (inactive), the normalized growth [7] was 0.977 (inactive) and the normalized growth [8] was 0.97 (inactive). For the same compound, the normalized growth (locus YDL134C, strain PPH21, stronger effect = lower value) was 0.923 (inactive), the normalized growth [2] was 0.995 (inactive) and the normalized growth [9] was 0.943 (inactive). For the same compound, the normalized growth [3] was 0.947 (inactive), the normalized growth [10] was 0.906 (inactive) and the normalized growth [11] was 0.924 (inactive). For the same compound, the normalized growth (locus YJL187C, strain SWE1, stronger effect = lower value) was 0.958 (inactive), the normalized growth [12] was 0.979 (inactive) and the normalized growth [13] was 0.951 (inactive). For the same compound, the normalized growth (locus YKL190W, strain CNB1, stronger effect = lower value) was 0.97 (inactive), the normalized growth [14] was 0.987 (inactive) and the normalized growth [15] was 0.98 (inactive). The normalized growth [16] was 0.872 (inactive), the normalized growth [17] was 0.994 (inactive) and the normalized growth [18] was 0.933 (inactive). The normalized growth [19] was 0.968 (inactive), the normalized growth [4] was 0.984 (inactive) and the normalized growth (locus YNL128W, strain TEP1, stronger effect = lower value) was 0.98 (inactive). For the same compound, the normalized growth [20] was 0.969 (inactive), the normalized growth [21] was 0.934 (inactive) and the normalized growth [22] was 0.957 (inactive). For the same compound, the normalized growth [23] was 0.924 (inactive), the normalized growth [5] was 0.968 (inactive) and the normalized growth [6] was 0.936 (inactive). The normalized growth [24] was 1.14 (inactive).
For `CCOC(=O)c1c(N=Cc2cc(Br)c(Br)cc2O)sc2c1CCCC2`, the normalized growth [1] was 0.131 (active), the normalized growth (locus YAR019C, strain CDC15, stronger effect = lower value) was 0.975 (inactive) and the normalized growth (locus YBL105C, strain PKC1, stronger effect = lower value) was 0.97 (inactive). For the same compound, the normalized growth (locus YBR135W, strain CKS1, stronger effect = lower value) was 0.968 (inactive), the normalized growth (locus YBR136W, strain MEC1, stronger effect = lower value) was 0.97 (inactive) and the normalized growth (locus YBR160W, strain CDC28, stronger effect = lower value) was 0.976 (inactive). For the same compound, the normalized growth [7] was 0.542 (active), the normalized growth (locus YDL017W, strain CDC7, stronger effect = lower value) was 0.976 (inactive) and the normalized growth (locus YDL028C, strain MPS1, stronger effect = lower value) was 0.956 (inactive). For the same compound, the normalized growth [8] was 0.963 (inactive) and 0.697 (active), the normalized growth (locus YDL108W, strain KIN28, stronger effect = lower value) was 0.959 (inactive) and the normalized growth (locus YDL132W, strain cdc53, stronger effect = lower value) was 0.964 (inactive). The normalized growth (locus YDL214C, strain PRR2, stronger effect = lower value) was 0.667 (active), the normalized growth (locus YDR052C, strain DBF4, stronger effect = lower value) was 0.971 (inactive) and the normalized growth (locus YDR054C, strain cdc34, stronger effect = lower value) was 0.97 (inactive). The normalized growth (locus YDR226W, strain ADK1, stronger effect = lower value) was 0.975 (inactive), the normalized growth (locus YDR477W, strain SNF1, stronger effect = lower value) was 0.595 (active) and the normalized growth [9] was 0.265 (active). For the same compound, the normalized growth (locus YER123W, strain YCK3, stronger effect = lower value) was 0.541 (active), the normalized growth (locus YER133W, strain GLC7, stronger effect = lower value) was 0.696 (active) and the normalized growth (locus YFL009W, strain cdc4, stronger effect = lower value) was 0.983 (inactive). The normalized growth (locus YFL029C, strain CAK1, stronger effect = lower value) was 0.977 (inactive), the normalized growth (locus YFR003C, strain YPI1, stronger effect = lower value) was 0.961 (inactive) and the normalized growth (locus YFR019W, strain FAB1, stronger effect = lower value) was 0.804 (inactive). For the same compound, the normalized growth (locus YFR028C, strain CDC14, stronger effect = lower value) was 0.982 (inactive), the normalized growth (locus YGR040W, strain KSS1, stronger effect = lower value) was 0.612 (active) and the normalized growth (locus YGR052W, strain FMP48, stronger effect = lower value) was 0.45 (active). For the same compound, the normalized growth [3] was 0.241 (active), the normalized growth (locus YGR092W, strain DBF2, stronger effect = lower value) was 0.173 (active) and the normalized growth (locus YGR229C, strain SMI1, stronger effect = lower value) was 0.969 (inactive). The normalized growth [10] was 0.211 (active) and 0.239 (active), the normalized growth (locus YHR079C, strain IRE1, stronger effect = lower value) was 0.262 (active) and the normalized growth (locus YHR082C, strain KSP1, stronger effect = lower value) was 0.368 (active). For the same compound, the normalized growth [11] was 0.554 (active), the normalized growth (locus YHR205W, strain SCH9, stronger effect = lower value) was 0.458 (active) and the normalized growth (locus YIL147C, strain SLN1, stronger effect = lower value) was 0.96 (inactive). For the same compound, the normalized growth (locus YJL095W, strain BCK1, stronger effect = lower value) was 0.314 (active), the normalized growth (locus YJL128C, strain PBS2, stronger effect = lower value) was 0.959 (inactive) and the normalized growth (locus YJL157C, strain FAR1, stronger effect = lower value) was 0.589 (active). The normalized growth (locus YJR016C, strain ILV3, stronger effect = lower value) was 0.968 (inactive), the normalized growth [12] was 0.318 (active) and the normalized growth (locus YJR066W, strain TOR1 (second series), stronger effect = lower value) was 0.724 (inactive). For the same compound, the normalized growth (locus YJR066W, strain TOR1, stronger effect = lower value) was 0.38 (active), the normalized growth [13] was 0.769 (active) and the normalized growth (locus YKL048C, strain ELM1, stronger effect = lower value) was 0.629 (active). The normalized growth (locus YKL067W, strain YNK1, stronger effect = lower value) was 0.674 (active), the normalized growth (locus YKL101W, strain HSL1, stronger effect = lower value) was 0.555 (active) and the normalized growth (locus YKL193C, strain SDS22, stronger effect = lower value) was 0.964 (inactive). The normalized growth (locus YKL203C, strain TOR2, stronger effect = lower value) was 0.614 (active), the normalized growth [14] was 0.164 (active) and the normalized growth [15] was 0.916 (active). The normalized growth [16] was 0.118 (active), the normalized growth (locus YLR113W, strain HOG1, stronger effect = lower value) was 0.475 (active) and the normalized growth (locus YLR133W, strain CKI1, stronger effect = lower value) was 0.608 (active). The normalized growth [17] was 0.17 (active), the normalized growth (locus YLR403W, strain SFP1, stronger effect = lower value) was 0.525 (active) and the normalized growth (locus YML070W, strain DAK1, stronger effect = lower value) was 0.576 (active). For the same compound, the normalized growth [18] was 0.442 (active), the normalized growth (locus YMR001C, strain CDC5, stronger effect = lower value) was 0.975 (inactive) and the normalized growth (locus YMR205C, strain PFK2 (second series), stronger effect = lower value) was 0.635 (active). For the same compound, the normalized growth [19] was 0.83 (active), the normalized growth [4] was 0.162 (active) and the normalized growth (locus YMR277W, strain FCP1, stronger effect = lower value) was 0.968 (inactive). For the same compound, the normalized growth (locus YNL006W, strain LST8, stronger effect = lower value) was 0.976 (inactive), the normalized growth (locus YNL020C, strain ARK1, stronger effect = lower value) was 0.51 (active) and the normalized growth [20] was 0.511 (active). The normalized growth (locus YNL161W, strain CBK1, stronger effect = lower value) was 0.981 (inactive), the normalized growth (locus YNL183C, strain NPR1, stronger effect = lower value) was 0.468 (active) and the normalized growth (locus YNL207W, strain RIO2, stronger effect = lower value) was 0.969 (inactive). For the same compound, the normalized growth (locus YNL222W, strain SSU72, stronger effect = lower value) was 0.974 (inactive), the normalized growth [21] was 0.652 (active) and the normalized growth (locus YNL307C, strain MCK1 (second series), stronger effect = lower value) was 0.314 (active). The normalized growth [22] was 0.714 (active), the normalized growth [23] was 0.533 (active) and the normalized growth (locus YOL006C, strain TOP1, stronger effect = lower value) was 0.209 (active). The normalized growth (locus YOL078W, strain AVO1, stronger effect = lower value) was 0.967 (inactive), the normalized growth (locus YOL136C, strain PFK27, stronger effect = lower value) was 0.577 (active) and the normalized growth (locus YOR061W, strain CKA2, stronger effect = lower value) was 0.383 (active). For the same compound, the normalized growth (locus YOR119C, strain RIO1, stronger effect = lower value) was 0.63 (active), the normalized growth (locus YOR231W, strain MKK1, stronger effect = lower value) was 0.335 (active) and the normalized growth (locus YOR329C, strain SCD5, stronger effect = lower value) was 0.974 (inactive). The normalized growth (locus YPL031C, strain PHO85, stronger effect = lower value) was 0.561 (active), the normalized growth [5] was 0.113 (active) and the normalized growth (locus YPL153C, strain RAD53, stronger effect = lower value) was 0.511 (active). The normalized growth (locus YPL204W, strain HRR25, stronger effect = lower value) was 0.575 (active), the normalized growth (locus YPL209C, strain IPL1, stronger effect = lower value) was 0.975 (inactive) and the normalized growth [6] was 0.558 (active). The normalized growth (locus YPL256C, strain CLN2, stronger effect = lower value) was 0.458 (active), the normalized growth (locus YPR025C, strain CCL1, stronger effect = lower value) was 0.981 (inactive) and the normalized growth (locus YPR106W, strain ISR1, stronger effect = lower value) was 0.968 (inactive). The normalized growth (locus YPR111W, strain DBF20, stronger effect = lower value) was 0.964 (inactive), the normalized growth [24] was 0.635 (active) and the normalized growth (strain NNK1, stronger effect = lower value) was 0.96 (inactive). For the same compound, the normalized growth (strain TSCII, stronger effect = lower value) was 0.971 (inactive).
